Inconclusive results are not listed. Calls of active or inactive are those of the source. How the source made its calls, unless noted: active means hit-call score of the fitted dose curve at least 0.9, where 1 is the maximum; inconclusive means response in the unintended direction; inactive means score below 0.9.
Key:
[1] = TOX21_p53_BLA_p2_viability: Viability Assessment in the Tox21 HCT-116 p53 Agonism Beta-lactamase Assay, Phase 2 (AID 2283591);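 further: compound exposure lasted 16 h at 37 °C; actives lower the ATP signal meaning cytotoxicity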
In short: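 HCT-116 p53-bla cells (4000/well) rested 5 h at 37C, then received compounds in DMSO (217-fold dilution) for 16 h at 37C, 5% CO2. After the CCF4 read, CellTiter-Glo was added; ATP luminescence was read after 30 min at room temperature.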

[2] = biological target: Cellular tumor antigen p53 (Homo sapiens) (UniProt P04637); test: TOX21_p53_BLA_p2_ratio: Tox21 HCT-116 p53 Agonism Beta-lactamase Assay, Ratio, Phase 2 (AID 2283592)
Chain of Cellular tumor antigen p53 (Homo sapiens) (P04637 whole entry, looked up): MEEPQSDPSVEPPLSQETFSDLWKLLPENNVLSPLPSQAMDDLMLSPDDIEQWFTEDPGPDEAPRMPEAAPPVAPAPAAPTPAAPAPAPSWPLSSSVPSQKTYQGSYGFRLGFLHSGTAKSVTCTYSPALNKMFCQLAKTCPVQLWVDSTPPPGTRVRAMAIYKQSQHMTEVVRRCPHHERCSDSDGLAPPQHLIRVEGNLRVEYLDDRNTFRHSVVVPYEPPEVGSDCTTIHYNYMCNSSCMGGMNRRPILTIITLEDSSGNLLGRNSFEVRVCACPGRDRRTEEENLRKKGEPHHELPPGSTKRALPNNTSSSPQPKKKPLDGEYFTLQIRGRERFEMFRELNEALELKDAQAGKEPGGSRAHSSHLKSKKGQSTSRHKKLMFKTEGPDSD
In short: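 In this cell-based reporter format, HCT116 cells were dosed with chemicals delivered from DMSO by 217-fold dilution and incubated 16 h at 37C. Emission at 460 and 530 nm after 2 h CCF4-AM loading provided the ratio, fitted upward versus DMSO.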

[3] = biological target: Cellular tumor antigen p53 (Homo sapiens) (UniProt P04637); test: TOX21_p53_BLA_p3_ratio: Tox21 HCT-116 p53 Agonism Beta-lactamase Assay, Ratio, Phase 3 (AID 2283596)
In short: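 HCT116 p53-bla cells (4000/well) given compound in DMSO (217-fold dilution) after 5 h, incubated 16 h at 37C. CCF4-AM substrate 2 h at room temperature; 460/530 nm emission ratio, gain fitted against DMSO.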

[4] = TOX21_p53_BLA_p4_viability: Viability Assessment in the Tox21 HCT-116 p53 Agonism Beta-lactamase Assay, Phase 4 (AID 2283597);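 further: hits lower the luminescence signal meaning cytotoxicity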
In short: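 We seeded HCT116 p53 reporter cells at 4000/well and waited 5 h. We then added compounds in DMSO at a 217-fold dilution and incubated for 16 h. Viability was read as CellTiter-Glo luminescence after 30 min at RT.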

[5] = TOX21_p53_BLA_p5_viability: Viability Assessment in the Tox21 HCT-116 p53 Agonism Beta-lactamase Assay, Phase 5 (AID 2283600)
In short: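 Compounds, pinned from DMSO at 217-fold dilution, were left on the cells for 16 h. The viability endpoint was ATP content measured by CellTiter-Glo luminescence, where falling signal reflects cytotoxicity.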

[6] = biological target: Cellular tumor antigen p53 (Homo sapiens) (UniProt P04637); test: TOX21_p53_BLA_p4_ratio: Tox21 HCT-116 p53 Agonism Beta-lactamase Assay, Ratio, Phase 4 (AID 2283601)
In short: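 HCT116 cells carrying an inducible beta-lactamase reporter were plated at 4000 cells/well, rested 5 h, then exposed to compounds in DMSO (217-fold dilution) for 16 h at 37C. CCF4-AM substrate was loaded 2 h at room temperature; 460/530 nm emission ratio scored gain-of-signal versus DMSO.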

[7] = biological target: Cellular tumor antigen p53 (Homo sapiens) (UniProt P04637); test: TOX21_p53_BLA_p5_ratio: Tox21 HCT-116 p53 Agonism Beta-lactamase Assay, Ratio, Phase 5 (AID 2283599)
In short: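 HCT-116 cells carrying a p53-inducible beta-lactamase reporter were seeded at 4000 cells/well and dosed after 5 h with compound in DMSO (217-fold dilution). After 16 h at 37C, CCF4-AM substrate was added for 2 h, and the 460/530 nm emission ratio was scored as gain-of-signal versus DMSO.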

PGR (gene 5241) = PGR (gene 5241) (UniProt P06401); test: TOX21_PR_BLA_Followup_Antagonist_ratio: Tox21 HEK293 Progesterone Receptor (PR) Antagonism Beta-lactamase Follow-Up Assay, Ratio (AID 2283934)
Chain of PGR (gene 5241) (P06401 whole entry, looked up): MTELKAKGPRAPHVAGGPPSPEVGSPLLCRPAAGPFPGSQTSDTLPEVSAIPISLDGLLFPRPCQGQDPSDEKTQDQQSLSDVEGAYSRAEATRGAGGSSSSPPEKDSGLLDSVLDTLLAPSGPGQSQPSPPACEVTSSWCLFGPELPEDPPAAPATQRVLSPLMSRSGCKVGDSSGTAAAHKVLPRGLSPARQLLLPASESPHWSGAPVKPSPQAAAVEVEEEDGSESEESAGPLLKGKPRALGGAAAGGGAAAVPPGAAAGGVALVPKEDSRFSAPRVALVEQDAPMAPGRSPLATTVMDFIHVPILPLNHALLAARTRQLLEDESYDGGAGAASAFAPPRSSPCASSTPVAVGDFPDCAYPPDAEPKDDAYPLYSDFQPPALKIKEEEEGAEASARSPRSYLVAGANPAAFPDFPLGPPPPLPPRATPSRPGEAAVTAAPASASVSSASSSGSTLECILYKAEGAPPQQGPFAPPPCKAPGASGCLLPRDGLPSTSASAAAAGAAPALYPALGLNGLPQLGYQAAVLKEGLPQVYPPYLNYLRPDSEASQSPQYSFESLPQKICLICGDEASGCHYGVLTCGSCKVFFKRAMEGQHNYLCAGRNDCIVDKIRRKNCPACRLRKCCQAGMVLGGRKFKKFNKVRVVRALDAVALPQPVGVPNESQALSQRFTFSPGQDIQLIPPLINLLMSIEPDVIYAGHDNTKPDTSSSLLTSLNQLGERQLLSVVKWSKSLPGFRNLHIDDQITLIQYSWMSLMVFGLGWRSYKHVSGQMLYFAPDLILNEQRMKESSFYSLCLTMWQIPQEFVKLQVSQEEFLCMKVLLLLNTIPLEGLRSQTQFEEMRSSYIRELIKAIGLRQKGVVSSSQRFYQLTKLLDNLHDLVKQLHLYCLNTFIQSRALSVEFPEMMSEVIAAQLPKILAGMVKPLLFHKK
In short: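 HEK293T PR-UAS-bla, 2% CS-FBS; 6 hr plating, then cpd + R5020 (1 nM final), 16 hr 37C/5% CO2. B/G FRET substrate 2 h RT. Ratio ch2/ch1 vs DMSO; CellTiter-Glo viability multiplexed, autofluorescence checked.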

[8] = TOX21_PR_BLA_Followup_Agonist_viability: Viability Assessment in the Tox21 HEK293 Progesterone Receptor (PR) Agonism Beta-lactamase Follow-Up Assay (AID 2283935);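 further: signal loss means lower viability so actives are cytotoxic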
In short: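 HEK293T PR-UAS-bla, 3,000 cells/well, 2% CS-FBS; 6 hr pre-incubation; cpd in DMSO, 16 hr 37C; LiveBLAzer 2 hr RT, then CellTiter-Glo 30 min RT, luminescence. Decrease = lost viability.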

[9] = TOX21_PR_BLA_Followup_Antagonist_viability: Viability Assessment in the Tox21 HEK293 Progesterone Receptor (PR) Antagonism Beta-lactamase Follow-Up Assay (AID 2283936);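 further: hits lower the luminescence signal meaning cytotoxicity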
In short: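 PR-UAS-bla HEK293T cells (3,000/well, 2% charcoal-stripped FBS) given compound plus R5020 agonist, 16 h at 37C. CellTiter-Glo added after bla read, 30 min at room temperature; luminescence loss indicates cytotoxicity.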

[10] = CCTE_Harrill_HTTr_Viability_MCF7: CCTE's 6-hour Cell Viability Assessment for the High-Throughput Transcriptomics (HTTr) Platform, in MCF-7 cells cultured in DMEM + 10% fetal bovine serum, Harrill Lab (AID 2284010; active means hit-call score of the fitted dose curve at least 0.9, where 1 is the maximum; inactive means score below 0.9)
In short: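 Cells were dosed with chemicals in an eight-point dilution series, imaged 6 hours later for propidium iodide uptake, and the endpoint was analyzed by bidirectional fitting against DMSO as negative control.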

[11] = CCTE_Harrill_HTTr_Apoptosis_MCF7: CCTE's 6-hour Apoptosis Assessment for the High-Throughput Transcriptomics (HTTr) Platform, in MCF-7 cells cultured in DMEM + 10% fetal bovine serum, Harrill Lab (AID 2284011; active means hit-call score of the fitted dose curve at least 0.9, where 1 is the maximum; inactive means score below 0.9)
In short: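 Read-out: CellEvent Caspase 3/7 Green signal by high content imaging, gain-of-signal indicating apoptosis. MCF-7 cells, DMEM + 10% FBS, eight-point dilution series, 6 h exposure. Curves fitted bidirectionally relative to DMSO negative control.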

[12] = CCTE_Harrill_HTTr_CellCount_MCF7: CCTE's Cell Proliferation Assessment for the High-Throughput Transcriptomics (HTTr) Platform, Harrill Lab (AID 2284012);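 further: count of Hoechst-stained nuclei per well by high-content imaging in MCF-7 cells; cells exposed to compound for six hours; intended direction is loss of nuclei count meaning fewer cells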
In short: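 Chemicals in eight-point dilution series are added to MCF-7 cells for six hours, nuclei are stained with Hoechst and imaged, and per-well nuclei counts are fitted in both directions relative to DMSO controls.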

[13] = biological target: Estrogen receptor (Homo sapiens) (UniProt P03372); test: CCTE_Deisenroth_AIME_96WELL_LUC_Active: CCTE's 96-well Estrogen Receptor Transactivation Assay with AIME metabolic competence (ERTA luciferase; metabolism positive), Deisenroth Lab (AID 2284023)
Chain of Estrogen receptor (Homo sapiens) (P03372 whole entry, looked up): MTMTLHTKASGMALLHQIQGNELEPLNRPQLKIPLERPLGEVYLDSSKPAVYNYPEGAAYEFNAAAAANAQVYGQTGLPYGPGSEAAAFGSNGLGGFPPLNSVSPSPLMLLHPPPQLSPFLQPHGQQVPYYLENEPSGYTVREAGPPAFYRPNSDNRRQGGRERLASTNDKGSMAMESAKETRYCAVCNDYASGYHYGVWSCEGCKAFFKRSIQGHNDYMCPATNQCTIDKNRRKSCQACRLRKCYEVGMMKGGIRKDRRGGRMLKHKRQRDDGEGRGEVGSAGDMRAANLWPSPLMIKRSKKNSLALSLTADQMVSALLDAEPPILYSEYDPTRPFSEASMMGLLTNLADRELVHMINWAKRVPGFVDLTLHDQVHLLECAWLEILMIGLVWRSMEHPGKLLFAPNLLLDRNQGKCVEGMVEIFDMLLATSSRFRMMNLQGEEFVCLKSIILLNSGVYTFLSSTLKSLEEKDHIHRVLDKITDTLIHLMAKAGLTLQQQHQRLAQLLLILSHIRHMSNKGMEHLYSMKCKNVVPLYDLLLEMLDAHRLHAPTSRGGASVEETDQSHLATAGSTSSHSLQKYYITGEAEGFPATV
In short: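 Chemicals pre-incubated 2 h with alginate-immobilized phenobarbital/beta-naphthoflavone-induced male Sprague Dawley rat liver S9, then medium transferred to VM7Luc4E2 cells for 24 h luciferase read-out. 10-point series 0.002 - 200 uM; fitted relative to 17beta-estradiol.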

[14] = biological target: Estrogen receptor (Homo sapiens) (UniProt P03372); test: CCTE_Deisenroth_AIME_96WELL_LUC_Inactive: CCTE's 96-well Estrogen Receptor Transactivation Assay without AIME metabolic competence (ERTA luciferase; metabolism negative), Deisenroth Lab (AID 2284025)
In short: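 VM7Luc4E2 breast cells, luciferase read 24 h after dosing with medium pre-incubated 2 h on alginate-water lids (metabolism negative). 10-point series 0.002–200 uM, single technical replicate, n≥4; fit relative to 17beta-estradiol.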

Measured: AC50

CN[C@H](CC(C)C)C(=O)N[C@H]1C(=O)N[C@@H](CC(N)=O)C(=O)N[C@H]2C(=O)N[C@H]3C(=O)N[C@H](C(=O)N[C@H](C(=O)O)c4cc(O)cc(O)c4-c4cc3ccc4O)[C@H](O)c3ccc(c(Cl)c3)Oc3cc2cc(c3O[C@@H]2O[C@H](CO)[C@@H](O)[C@H](O)[C@H]2O[C@H]2C[C@](C)(N)[C@H](O)[C@H](C)O2)Oc2ccc(cc2Cl)[C@H]1O
inactive: [1] | [2] | [3] | [4] | [5] | [6]

CCN[C@H]1CN(CCCOC)S(=O)(=O)c2sc(S(N)(=O)=O)cc21
inactive: [1] | [2] | [3] | [4] | [7] | [6]

CC(CCC(=O)O)C(=O)O (stereo unspecified)
inactive: [1] | [2] | [3] | [4] | [7] | [6]

CN=C(NC#N)NCCSCc1csc(N=C(N)N)n1
inactive: [1] | [2] | [3] | [4] | [7] | [6]

Nc1ccc(S(=O)(=O)NCc2ccccc2)cc1
inactive: [1] | [2] | [3] | [4] | [5]

CN1[C@@H]2CC[C@H]1CC(NC(=O)n1c(=O)[nH]c3ccccc31)C2 (stereo partly specified)
inactive: [1] | [2] | [3] | [4] | [7] | [6]

NC(=O)c1cc[n+](CC2=C(C(=O)O)N3C(=O)[C@@H](NC(=O)[C@@H](c4ccccc4)S(=O)(=O)[O-])[C@H]3SC2)cc1
inactive: [1] | [2] | [3] | [4] | [7] | [6]

Cc1occc1S
inactive: [1] | [2] | [3] | [4] | [7] | [6]

NCCNCCO
inactive: [1] | [2] | [3] | [4] | [7] | [6]

COc1ccc(CCNC[C@H](O)c2ccc(O)cc2)cc1OC
inactive: [1] | [2] | [3] | [4] | [7] | [5] | [6]

O=[N+]([O-])c1ccc2c(c1)Cc1ccccc1-2
active: PGR (gene 5241) 25 µM | [14] 26.8 µM
inactive: all other assays above

CO
inactive: [1] | [2] | [3] | [4] | [7] | [6]

— PubChem BioAssay (EPA / NIEHS)
